A selection: hits, their analogues and other compounds. The true share with any hit is near 4.3%.
CHOP inh = inhibitors of CHOP promoter induction, primary screen, cell-based, unfolded protein response, luciferase reporter; CHO-K1 CHOP-promoter luciferase, tunicamycin-induced, 15-18 h; inhibition, % at 10 µM; 220,000 compounds, 3.8% hits; AID 2732, 2010;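 active = compounds that reduced the stress-induced luciferase reporter signal by more than about 70% of percent inhibition, limit read from the data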
Peg3 prom inh-1 = Peg3 promoter-driven luciferase inhibitors, primary screen, cell-based, HeLa, luciferase luminescence; 360,000 compounds, 1.7% hits; inhibition, % at 20 µM; HeLa PEG-Prom luciferase reporter, overnight;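 active = inhibition of at least 50% at 20 µM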
MITF TRPM1 inh = inhibitors of MITF-dependent TRPM1 promoter reporter, primary screen, cell-based, SK-MEL-5, single point, luciferase; inhibition, % at 12.5 µM; AID 488899, 2010; 330,000 compounds, 0.83% hits; SK-MEL-5 TRPM1 promoter luciferase, 24 h;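 active = mean inhibition across replicates of 60% or more, whatever share of single replicates reaches that level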
HIF-2a inh = HIF-2a reporter inhibitors, primary screen, luminescence, 786-0 RCC cells | 786-0 RCC cells HIF-2a reporter, luciferase luminescence, overnight | inhibition, % at 18.8 µM | 360,000 compounds, 0.72% hits | AID 624352, 2012;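 active = inhibition of the luminescence signal of 40% or more relative to plate controls, in a single-dose primary screen at 18.75 µM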
KKLEB tox = cytotoxicity in KKLEB CF airway cells, primary screen, cytotoxicity control for CF NF-kB inhibitor project, cell-based, uHTS, fluorescence assay plates; KKLEB CF airway cells viability, ATPlite luminescence, overnight; hits give low values; cells stimulated with P. aeruginosa culture filtrate; activity change (cytotoxicity), % at 5 µM; 360,000 compounds, 0.36% hits;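 active = corrected activity change at or below -50% at 5 µM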
CF NFkB inh = inhibitors of PAF-induced NF-kB signaling, primary screen, cell-based, GFP fluorescence, uHTS; KKLEB NF-kB-GFP reporter, GFP fluorescence overnight; inhibition, % at 5 µM; 360,000 compounds, 0.86% hits;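 active = at least 50% inhibition at 5 µM, scaled per plate between neutral and stimulator controls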;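 note: PAF is a Pseudomonas aeruginosa culture filtrate used as stimulus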
Peg3 prom inh-2 = Peg3 promoter reporter inhibitors, retest, confirmation, cell-based, HeLa, luciferase reporter, single concentration; AID 602417, 2012; inhibition, % at 20 µM; shares compounds with Peg3 prom inh-1; HeLa PEG-Prom luciferase reporter, luminescence, overnight; 1,300 compounds, 84% hits;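 active = at 20 µM dose, 40% or more inhibition averaged across four replicates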
Numbers stand for hits; . = inactive; / = not tested or not shown.

SMILES	CHOP inh	Peg3 prom inh-1	MITF TRPM1 inh	HIF-2a inh	KKLEB tox	CF NFkB inh	Peg3 prom inh-2
O=C(CCNC(=O)C1CCN(S(=O)(=O)c2ccc(F)cc2)CC1)NC1CC1	/	.	.	.	.	.	/
CC(=O)Nc1cccc(-c2ccnc3c2CC(C)(C(=O)Nc2cccc(OC(F)(F)F)c2)O3)c1 (stereo not given)	/	63	/	.	.	.	61
Oc1c(Cl)cc(Cl)c2cccnc12	.	64.2	.	.	.	.	66.3
Cc1occc1C(=O)Nc1nccs1	.	.	.	.	.	.	/
CCCOc1ccc2cc(-c3ccccn3)c(=O)oc2c1	71	74	.	55	.	.	68
CC(=O)N1CCn2c3c(c4cc(C)ccc42)CCCC31 (stereo not given)	.	.	.	.	.	.	/
COc1ccc(NC(=O)Cc2ccc(Cl)c(Cl)c2)cn1	.	.	.	.	.	.	/
COc1ccc(-n2c(O)c(/C=N/Nc3nc(C)cc(C)n3)c3ccccc3c2=O)cc1OC	.	56	.	.	.	.	45
CCc1ccc(C(C(=O)NCc2ccc(OC)cc2)N(CCOC)C(=O)Cc2cccs2)cc1 (stereo not given)	.	.	.	.	.	.	/
CSCCC(c1nnnn1C1CCCC1)N1CCN(C/C=C/c2ccccc2)CC1 (stereo not given)	/	.	/	.	.	.	/
Cc1ccc(N2CC(C(=O)Nc3nccs3)CC2=O)cc1Cl (stereo not given)	.	90	.	.	.	.	94
CC(=O)Nc1cccc(-c2cc(NC=O)c3ncc(-c4ccc(C(C)=O)cc4)n3c2)c1	/	54	/	.	.	.	56
COc1ccc2nc(-c3ccccc3)[nH]c(=O)c2c1	/	.	.	.	.	.	/
COc1cc2nc(SCC(=O)NCc3ccco3)n(Cc3ccc(Cl)cc3)c(=O)c2cc1OC	88.7	50.9	61.9	.	.	.	.
CN(C)CC1CCC/C(=C\c2ccc(OC(=O)/C=C/c3ccccc3)cc2)C1=O (stereo not given)	/	100.9	68.5	.	.	.	99.7
COc1ccc(C(NC(C)=O)c2ccc3cccnc3c2O)c(OC)c1 (stereo not given)	/	61	63	.	.	.	65
COC1=C(Br)C(=O)c2nc(C)ccc2C1=O	/	107.4	/	.	.	.	100.0
COc1ccc(CCC(=O)NCC(=O)OCc2ccccc2)cc1	/	.	.	.	.	.	/
COc1ccccc1CO/N=C/NC(=O)c1c(OC)ccnc1Oc1ccc(F)cc1	.	.	.	.	.	.	/
COc1ccc(N2CCN(CC(=O)c3ccccc3)CC2)cc1	/	.	.	.	.	.	/
CS(=O)(=O)c1sc(C#N)c2c1C(=O)CC(c1ccccc1)C2 (stereo not given)	107.0	98.2	87.2	95.3	.	81.4	96.6
Cc1nc(-c2ccc(NC(=O)c3ccco3)cc2)cs1	/	82	73	64	-54	.	67
COc1ccc(C(=O)NNC(=S)NC(=O)c2cc(-c3ccccc3)nc3ccccc23)cc1	.	.	.	.	.	.	/
CCn1c(SCC(=O)N(C)CC(=O)Nc2ccc(F)c(F)c2F)nnc1-c1ccco1	/	.	.	.	.	.	/
COc1nc(C)ccc1-c1noc(-c2cccnc2)n1	/	.	.	.	.	.	/
SMILES	CHOP inh	Peg3 prom inh-1	MITF TRPM1 inh	HIF-2a inh	KKLEB tox	CF NFkB inh	Peg3 prom inh-2
CC(=O)n1cc([C@H]2C=C(C(=O)NCc3ccccc3)O[C@@H](OCc3ccc(CO)cc3)C2)c2ccccc21	.	55	.	.	.	.	47
N#CSC(c1ccccc1)c1nc2ccccc2[nH]c1=O (stereo not given)	/	.	.	.	.	.	/
Cc1cc(C=C2C(=O)c3ccccc3C2=O)c(C)n1-c1ccccc1	84.1	69.1	71.6	55.8	.	.	64.8
Cc1ccc(C(=O)N/C(=C\c2ccc(-c3cccc([N+](=O)[O-])c3)o2)C(=O)NCCCN(C)C)cc1	/	86.5	.	.	.	.	92.6
O=C(COc1ccc(/C=N/NC(=O)c2ccccc2)cc1)Nc1ccc([N+](=O)[O-])cc1	.	.	.	.	.	.	/
CC(=O)c1cccc(-c2ccnc3c2CC(C(=O)Nc2cccc(NS(C)(=O)=O)c2)O3)c1 (stereo not given)	/	58.6	/	.	.	.	56.6
C/C(=N\NC(=O)c1nnn(-c2nonc2N)c1CN1CCc2ccccc21)c1ccccc1O	/	55.3	.	.	.	.	66.5
NC(=O)Cn1ccc(O)c(Cc2ccc(Cl)cc2Cl)c1=O	/	.	.	.	.	.	/
OC(Cc1ccccc1Br)c1ncc(-c2cccc(C(F)(F)F)c2)[nH]1 (stereo not given)	/	.	/	.	.	.	/
COc1ccc(/C=C2\Oc3cc(OCC(=O)N4CCC[C@H]4CO)ccc3C2=O)c(OC)c1	/	.	.	.	.	.	/
O=C(CCNC(=O)c1ccc(Br)cc1)NC1CCCc2ccccc21 (stereo not given)	/	.	.	.	.	.	/
CCOc1cccc(-c2c(C(=O)N/N=C(\C)c3ccccn3)nnn2-c2nonc2N)c1	/	74.2	60.8	.	.	.	63.9
CC1(C)CC(NC(=O)c2sc3cc(Cl)ccc3c2Cl)CC(C)(C)N1	.	91	.	.	.	.	100
CCN1CCN(c2ncc(C(=O)Nc3cc(Cl)ccc3OC)c3ccccc23)CC1	.	61	.	.	.	.	57
CC(=O)NC(c1ccc2ccccc2c1)c1ccc2cccnc2c1O (stereo not given)	/	64	.	.	.	.	71
O=C(OCc1cn([C@@H]2C[C@H](c3ccccc3)N(C(=O)C3CCCCC3)C[C@H]2O)nn1)c1ccccc1	/	.	/	.	.	.	/
CCCCOc1ccc2ccccc2c1C=O	.	.	.	.	.	.	/
CCCCc1ccc(S(=O)(=O)NC(=O)C2(C)CCN2C(=O)CCc2cccs2)cc1 (stereo not given)	/	.	/	.	.	.	/
CC1=NOC(=O)/C1=C\c1ccc(-c2ccccc2Br)o1	.	93.2	89.2	49.4	.	58.5	98.8
O=C(COc1ccc(S(=O)(=O)Nc2ccccc2)cc1)NCc1ccncc1	.	.	.	.	.	.	/

Compound activity as filed in PubChem.
